The record followed here is PubChem BioAssay AID1578 (Sanford-Burnham Center for Chemical Genomics, 2009).

By inhibition is commonly meant the change of the read-out against control, counted positive when it falls.

Hit rate of the full screen: of about 290,000 compounds, about 3,000 (1%) were called active. The full list was thinned out, with actives kept by preference. Values without a mark were called inactive. Cut-off read from the data, not from the text of the source: active = inhibition mostly above about 36% (no sharp cut-off); inactive = mostly below about 34%.

The nature of the assay: inhibition of NOD1-driven NF-kB reporter – cell-based, luminescence, uHTS, primary screen (AID 1578).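 Note: HEK-293T reporter cells stimulated with the NOD1 agonist gamma-tri-DAP.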 To be noted: NOD1-driven NF-kB luciferase reporter cells, at 4 µM, active compounds read high. On the technique in general: In a reporter assay the amount or activity of a reporter protein is the signal.
For the compound `CC1(C(=O)NNC(=O)c2cccc([N+](=O)[O-])c2)CC1(Br)Br` (stereo not drawn), the inhibition was -8.9%.
As to `CC(=O)c1csc(Nc2ccccc2Cl)n1`, the inhibition is -3%.
As to `CCOC(=O)c1cccc(NC(=O)Nc2ccc(OCC)cc2)c1`, the inhibition is -13.8%.
In the case of `CC1=CC(=O)C(C(C)C)=C/C1=C(\c1cc(C(C)C)c(OP(=O)(O)O)cc1C)c1ccccc1C(=O)O` it was 69.3% (active); in that of `CCN(CC)C(=S)SC1=CCS(=O)(=O)C1`, -17.5%; in that of `COc1ccc(-n2c(C)cc(C3=NNC(=NC4CC4)SC3)c2C)cc1`, -7.5%.
In the case of `CCOC(=O)NNC(=O)CCn1c2c(c3ccccc31)CCCC2`, the inhibition was 55.3% (active).
`CC1(C)CC(=O)c2sc(NC(=O)CCS(=O)(=O)c3ccccc3)nc2C1`: the inhibition was 71% (active).
As for `Cc1ccc(C(=O)N2CCN3C(=O)c4ccccc4C23c2ccc(Cl)cc2)cc1` (stereo not drawn), the figure is -52.7%; as for `O=C(COC(=O)C1CC2C=CC1C2)Nc1cccc(S(=O)(=O)N2CCCCC2)c1` (stereo not drawn), -18.1%.
Take `COc1ccc(S(=O)(=O)N(C)c2ccc(C(=O)NC3CCCC3)cc2)cc1`: the inhibition was -11.8%.
As for `O=C(NCC(O)c1ccc2ccccc2c1)c1c(F)cccc1F` (stereo not drawn), the figure is -2.4%; as for `CCc1ccc(NC(=O)C(=O)NCCN2CCN(Cc3ccc([N+](=O)[O-])cc3)CC2)cc1`, 12.5%.
Turning to `CCOC(=O)CC1C(=O)NCCN1c1nc2c(C)cccn2c(=O)c1/C=C1\SC(=S)N(C(C)CC)C1=O` (stereo not drawn), the inhibition was 35.4% (active).
In the case of `CN(C1CCCCC1)S(=O)(=O)c1ccc(NC(=O)c2ccco2)cc1` it was 1.3%; in that of `COc1ccc(/C=N/NC(=O)c2cccnc2)cc1O`, 20%.
In the case of `CSC1=NSC2=NC(=O)/C(=C\c3cccs3)C(=N)N12`, the inhibition is -30%.
In the case of `CCn1cc(C(=O)NCc2ccccc2)c(=O)c2cc(F)c(N3CCN(C(=O)c4ccco4)CC3)cc21`, the inhibition was 46.3%.
As for `CCOC(=O)c1c(-c2ccc(C)o2)csc1NC(=O)CN1CCOCC1`, the figure is 14.9%; as for `Clc1ccc2nc(-c3ccc4c(c3)OCO4)cn2c1`, -30.6%; as for `N#Cc1nc(Cc2ccccc2)oc1NCc1ccccc1Cl`, 57% (active).
In the case of `Nc1nc(SCC(=O)N2CCCCC2)[nH]c(=O)c1NC(=O)c1cccs1` it was -15.7%; in that of `CCCNC(=O)c1onc(CSc2nc3ccccc3[nH]2)c1C(=O)NCCC`, 11.1%; in that of `COc1cc(/C=N/NC(=O)c2ccncc2)ccc1OC(=O)c1ccco1`, 29.2%.
Take `CC(=O)OC(C(=O)NC1CCCCC1)c1ccccc1F` (stereo not drawn): the inhibition was -33.2%.
As to `CC(C)CCNC(=O)c1ccc2c(SCC(=O)O)c3c(nc2c1)CCC3`, the inhibition was 0.8%.
As for `CCC(C(=O)c1ccc2ncccc2c1)c1ccccc1` (stereo not drawn), the inhibition was -3.6%.
In the case of `COc1cc(NC(=O)/C=C/c2ccccc2[N+](=O)[O-])cc(OC)c1`, the inhibition was -36.1%.
In the case of `O=[N+]([O-])c1cccc(NC(=S)Nc2nc(-c3ccccc3Cl)cs2)c1`, the inhibition was 88.1% (active).
Turning to `CCC(=O)N1N=C(c2cccs2)CC1c1ccc(C)cc1` (stereo not drawn), the inhibition was 1.5%.
Take `CCC1Oc2ccc(C)cc2N(CC(=O)N(Cc2cccnc2)Cc2ccc(C)o2)C1=O` (stereo not drawn): the inhibition was -12.7%.
As for `Cc1sc2ncnc(SCC(=O)Nc3nc(-c4ccc(F)c(F)c4)cs3)c2c1C`, the figure is -40.3%; as for `O=S1(=O)C=C(SCc2cccc(Cl)c2)Nc2ccccc21`, 21.1%.
With `O=C(CN1CCN(c2ccc(F)cc2)CC1)Nc1cc(C(F)(F)F)ccc1Cl`, the inhibition was -11.8%.
In the case of `CCOC(=O)N1C/C(=C\c2ccccc2)C(=O)/C(=C/c2ccccc2)C1` it was 41.1% (active).
As for `Fc1ccc(C2NCCn3cccc32)cc1` (stereo not drawn), the figure is 25.8%; as for `Cc1cc(CNC(=O)Cn2cc([N+](=O)[O-])cn2)c2ccccc2n1`, -28.9%.
As to `CC(CCc1ccccc1)NC(=O)CN1CCSc2ccccc21` (stereo not drawn), the inhibition is 8%.
For `CCOc1ccc(NC(=S)NC(C)c2cccs2)cc1` (stereo not drawn), the inhibition is -21.7%.
`C=CCNC(=S)N/N=C/c1ccc(-c2ccc(OC)cc2)o1`: the inhibition was 59.5% (active).
Regarding `CC(=O)N1N=C(N)SC1c1cccc([N+](=O)[O-])c1` (stereo not drawn), the inhibition is -38.8%.
`O=C(Nc1ccnn1C1CCN(C2CCCCC2)CC1)c1ccccc1`: the inhibition is -6.5%.
On to `O=C(CNC(=O)c1cccc(OC(F)F)c1)OCc1cc(=O)n2cc(Br)ccc2n1`, for which the inhibition is 4.7%.
For `Cc1ccccc1C(=O)Nc1cc(-c2cc(C(C)(C)C)oc2C)nn1C`, the inhibition is -3.8%.
On to `COCCNC(=O)Cn1ccc2cc(S(=O)(=O)N3CCCCCC3)ccc21`, for which the inhibition is -9.2%.
With `O=C(CCl)N(C1CCCC1)C1CCS(=O)(=O)C1` (stereo not drawn), the inhibition is 35.5%.
As to `CCOc1ccc2c(c1)OC(c1ccccc1)(C(F)(F)F)NC2=O` (stereo not drawn), the inhibition is -42.1%.
Turning to `CC(C)(C)C1=CC(=O)C(N2CCOCC2)=CC1=O`, the inhibition was 3.6%.
In the case of `CN1CCN(C(=O)CCC(=O)O)CC1` it was -14.8%; in that of `Cc1ccc(-n2nnc(-c3nccs3)n2)cc1`, 77.8% (active); in that of `Cc1cccc(Oc2ccc(N)cc2)c1`, -25.9%.
Regarding `CC(=O)Nc1cccc(NC(=O)c2ccc([N+](=O)[O-])cc2Cl)c1`, the inhibition was -5.3%.
Take `COc1cc(/C=C2/C(=O)NN(c3ccc(Cl)c(Cl)c3)C2=O)cc([N+](=O)[O-])c1O`: the inhibition was 14.3%.
In the case of `CCOC(=O)c1[nH]ncc1CN1CCN(Cc2ccccc2)C(CCO)C1` (stereo not drawn), the inhibition is -20.2%.
Take `CCOC(=O)c1nnn(CC(=O)NC(=O)Nc2ccccc2)c1C(=O)OCC`: the inhibition is -7.4%.
As for `CCOC(=O)N1CCC(N(CCN(C)C)C(=S)Nc2cc(Cl)cc(Cl)c2)CC1`, the figure is 65.6% (active); as for `O=C(Nc1cccc(Cl)c1)N(Cc1nc2ccccc2c(=O)[nH]1)Cc1cccs1`, -26.5%.
In the case of `CC(C)CNC(=O)COC(=O)c1cc(Cl)cc(Cl)c1N` it was -25.7%; in that of `Cc1ccc(S(=O)(=O)c2nnn3c2nc(N2CCCCC2)c2ccccc23)cc1`, -42.5%; in that of `CCOc1ccc(C(=O)NCCC(=O)N2CCC3(CC2)NCCc2[nH]cnc23)cc1`, -23.8%.
As to `CC[C@@H]1CC=C[C@H]2[C@H]1C(=O)N(Cc1ccccc1)[C@H]2c1ccc(C(F)(F)F)cc1`, the inhibition was -2.1%.
Turning to `O=C(Nn1cc(C(=O)Nc2ccccc2F)c2ccccc2c1=O)c1cnccn1`, the inhibition was 47.1% (active).
On to `O=[N+]([O-])c1ccc(CN2CCCCCC2)cc1`, for which the inhibition was -21%.
As for `O=C(Nc1sc2c(c1C(=O)O)CCCCC2)c1ccccc1`, the figure is 43.3%; as for `COc1ccc(OCC(=O)NNc2c3ccccc3nc3ccccc23)cc1`, 76.7% (active); as for `CCN1CCN(CCCNC(=O)C2c3ccccc3C(=O)N(C)C2c2ccc(OC)cc2)CC1` (stereo not drawn), -21.6%.
For the compound `COc1ccc(C(=O)NCS(=O)(=O)c2ccc(C)cc2)cc1`, the inhibition is 7.7%.
Consider `CCOC(=O)CSc1nc(N)c(C#N)cc1C#N`, for which the inhibition is -40.2%.
As for `CC(C)[C@H](NC(=O)C1CCN(S(=O)(=O)c2ccccc2)CC1)C(=O)NCc1ccccn1`, the figure is -25.4%.
As to `Oc1ccc(Br)cc1-c1ccnn1-c1ccccc1`, the inhibition was 82.1% (active).
On to `O=S(=O)(Nc1cccc(-c2cn3cccnc3n2)c1)c1ccc(F)cc1`, for which the inhibition is -1.4%.
`O=C(CCC(=O)NCCCc1ccccc1)NCCCc1ccccc1`: the inhibition was 80.7% (active).
`O=C(/C(=N\Nc1ccccc1)Sc1nnnn1-c1ccccc1)c1ccccc1`: the inhibition was 93.1% (active).
With `CCN(CCCNC(=O)c1c(C)cc(=O)oc1C)c1ccccc1`, the inhibition was 8.4%.
With `Cc1ccc(N2C(=O)c3n[nH]c(C)c3C2c2cccnc2)cc1` (stereo not drawn), the inhibition is -28.2%.
`CC1CC(=O)N(CC(=O)NCc2ccccc2)c2ccccc2S1(=O)=O` (stereo not drawn): the inhibition was -32.8%.
As to `Cc1ccc(SCCC(=O)NCCSCc2ccccc2C)cc1`, the inhibition is -35.1%.
In the case of `O=C(NC1CCCCC1)c1ccc(S(=O)(=O)c2ccccc2Cl)c([N+](=O)[O-])c1` it was 91.4% (active); in that of `Cc1ccc(N=Cc2sc(O)c3ccccc23)cc1`, -36.5%; in that of `COc1ccccc1C(=O)NNC(=O)C1CCCO1` (stereo not drawn), -10.6%.
Take `CO/N=C/c1ccc(Sc2ccc(C)cc2)c([N+](=O)[O-])c1`: the inhibition is 7.3%.
For `Cc1cc(OCC(=O)N2CCN(c3ccccc3)CC2)c2c(C)cc(=O)oc2c1`, the inhibition was -49.6%.
On to `CCN1CCN(CC(=O)N2N=C(c3cccs3)CC2c2ccc(C)cc2)C(=O)C1=O` (stereo not drawn), for which the inhibition is -19.6%.
As for `CCOc1ccc(/C(O)=C2/C(=O)C(=O)N(c3ncccn3)C2c2ccccc2)cc1` (stereo not drawn), the figure is 91.5% (active).
As to `CC(=O)Nc1ccccc1C(F)(F)F`, the inhibition was 5.2%.
On to `CCCN(Cc1cc2cc(C)ccc2[nH]c1=O)S(C)(=O)=O`, for which the inhibition was -18%.
With `O=C(Nc1ccccn1)N1CCOCC1`, the inhibition was -28.5%.
For `COc1ccc(C)cc1N=Nc1ccc(O)c2ncccc12`, the inhibition was -31.6%.
On to `CN1c2ccc(C=O)c3c(C=O)ccc(c23)N(C)C1(C)C`, for which the inhibition is 72% (active).
With `COc1ccc(N/N=C(\C#N)C(N)=O)cc1`, the inhibition was -41.5%.
`CCN(CC)C(=S)SCC(=O)Nc1nc(-c2ccccc2)c(-c2ccccc2)o1`: the inhibition is 72.2% (active).
As for `Cc1[nH]c2ccccc2c1C(=O)C(=O)NCc1cccs1`, the inhibition was -20.5%.
In the case of `Fc1ccc(NC(=S)NCc2cccnc2)cc1` it was -21.1%.
